SMILES strings stand for the structures. Records with an inconclusive call do not appear. Values without a mark were called inactive. The source made the active and inactive calls. The call rests on the fitted dose curve; in most records, active means well fitted curve in the direction sought with a large enough effect; inconclusive means small, poorly fitted or top-dose-only effect, or another doubt; inactive means no such curve, though single readings can be large; an effect the other way counts as inactive or inconclusive.

A short description of experiment [1]: Primary qHTS for inhibitors of La Crosse Virus (LACV) - induced cell death in SH-SY5Y cells (AID 1508616).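 Further: top concentration of the series differs between compounds; 0% = infected DMSO wells and 100% = uninfected DMSO wells; higher means more rescue of cells from virus-induced death.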 A digest of the protocol: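 SH-SY5Y cells (6000/well) plated 24 h, then given compounds by pin transfer and LACV at 0.01 MOI for 6 days at 37C. Viability measured by ATPLite luminescence, normalized to infected DMSO and uninfected DMSO.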
On the technique in general: qHTS replaces the single test concentration by a dilution series.

Experiment [2] can be described thus: Counterscreen qHTS for small molecule stabilizers of the endoplasmic reticulum resident proteome: GLuc-NoTag assay (AID 1508627). Further: potency means the concentration at half of the fitted maximal effect. The procedure, abridged: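 SH-SY5Y cells stably expressing constitutively secreted GLuc without SERCaMP tag, exposed to compound for 19 hr, then to 100 nM thapsigargin for 4 hr at 37C. Medium luciferase was read by coelenterazine luminescence without lysis.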
(In general: A counterscreen serves to expose hits that act by an unwanted route or on another target.)

A short description of experiment [3]: Confirmatory qHTS for small molecule stabilizers of the endoplasmic reticulum resident proteome: Secreted ER Calcium Modulated Protein (SERCaMP) assay (AID 1508628). Further: nearly all actives have a fitted effect of over 40% in size. Further: potency means the concentration at half of the fitted maximal effect. A digest of the protocol: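 SH-SY5Y cells stably expressing GLuc-SERCaMP, treated 16 h with compound (primary 1.53, 7.67, 38.3 uM; confirmation 11 concentrations, up to 76.6 uM), then 100 nM thapsigargin for 4 h. Secreted Gaussia luciferase in medium read by coelenterazine luminescence.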

In experiment [4] the target is Calcium and integrin-binding protein 1 (Homo sapiens) (UniProt Q99828). Description: Primary qHTS for Identification of Calcium Integrin Binding Protein 1 (CIB1) Competitor (AID 1508620).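 Further: GST tagged CIB1 binding a fluorescein labelled alphaIIb integrin peptide tracer; top concentration of the series differs between compounds; on the % scale 0 is the no-effect control and ±100 the full control effect.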 The procedure, abridged:
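Fluorescence polarization competition: GST-tagged CIB1 (1 uM final) preincubated with compound 15 min at room temperature, then FITC-labelled alphaIIb peptide (100 nM final) added. After 15 min at room temperature, polarization read at Ex 480/Em 540.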

Experiment [5] can be described thus: Primary qHTS for small molecule stabilizers of the endoplasmic reticulum resident proteome: Secreted ER Calcium Modulated Protein (SERCaMP) assay (AID 1508630). Further: on the % scale 0 is the no-effect control and ±100 the full control effect. The procedure, abridged: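 GLuc-SERCaMP-expressing SH-SY5Y cells, pretreated 16 h with compound, are challenged with thapsigargin to empty ER calcium stores; after 4 h, coelenterazine is added directly to the medium and luminescence is imaged.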

Experiment [6] can be described thus: Cell Viability qHTS for small molecule stabilizers of the endoplasmic reticulum resident proteome (AID 1508629).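 Further: human SH-SY5Y neuroblastoma cells carrying the GLuc-SERCaMP reporter; compound exposure about 46 h in total before the viability read; on the % scale 0 is the no-effect control and ±100 the full control effect.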 The settings on record: cell viability counter-screen, 100 nM thapsigargin for final 4 h.

Calcium and integrin-binding protein 1 (Homo sapiens), sequence (Q99828 whole entry, looked up): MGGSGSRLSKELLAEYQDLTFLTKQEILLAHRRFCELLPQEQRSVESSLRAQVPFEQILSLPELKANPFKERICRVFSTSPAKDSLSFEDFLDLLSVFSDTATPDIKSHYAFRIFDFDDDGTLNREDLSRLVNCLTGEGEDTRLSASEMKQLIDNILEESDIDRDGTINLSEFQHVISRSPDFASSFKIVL

In the case of `C=C[C@H]1CN2CC[C@@H]1C[C@@H]2[C@@H](O)c1ccnc2ccc(OC)cc12`, in experiment [1], the Potency entry is “inactive”. Besides, the results for the Potency in experiment [2] and in experiment [3] were 3.98 µM (active) and 31.6 µM (active), respectively.

`Cc1c(N)c(=O)n(-c2ccccc2)n1C`: the Potency result in experiment [1], in experiment [4] and in experiment [5] was “inactive” throughout.

On to `O=C(Nc1ccc(C(=O)O)c(O)c1)c1ccccc1`, for which the Potency result in experiment [1], in experiment [4] and in experiment [5] was “inactive” each time.

`O=C(O)c1ccccc1Nc1cccc(C(F)(F)F)c1`: the Potency result in experiment [1], in experiment [4] and in experiment [5] was “inactive” in each case.

Consider `CCOc1ccc2nc(S(N)(=O)=O)sc2c1`, for which the Potency entry in experiment [1], in experiment [4] and in experiment [5] was “inactive” each time.

For the molecule `CN1CCN(c2cc3c(nn2)Oc2ccccc2N3C)CC1`, the activity change in experiment [1] is 13.6% [at 1.78 µM]. The Potency result in experiment [4] and in experiment [5] was “inactive” in each case.

Turning to `CCCCCCCCCCCCCCCC(=O)OC(C)C`, the Potency entry in experiment [1], in experiment [4] and in experiment [5] was “inactive” in each case.

As for `NS(=O)(=O)c1ccc(-n2nc(C(F)(F)F)cc2-c2ccc(Cl)cc2)cc1`, the Potency entry in experiment [4] was “inactive”.

Regarding `O=C1CN(/N=C/c2ccc(-c3ccc([N+](=O)[O-])cc3)o2)C(=O)N1`, the Potency result in experiment [2] was “inactive”. In experiment [3], the Potency is 11.2 µM (active). The max response in experiment [6] is 25.5%.

As for `COc1cc(/C=C/C(=O)CC(=O)/C=C/c2ccc(O)c(OC)c2)ccc1O`, the Potency entry in experiment [3] is “inactive”.

Source of the values: PubChem BioAssay (NCATS).
